Molecules are shown by their SMILES. ± gives the uncertainty stated by the source.

For assay [1], the system named is FLX1. Kind of assay: cell viability z-score within plate (CellTiter-Glo), mean of 3 biological replicates; higher = higher viability relative to plate (less growth inhibition). As to conditions: 2 µM; time (hr): 120. The procedure:
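FLX1 fibrolamellar carcinoma cells (DNAJB1-PRKACA fusion), 600 cells/well in 384-well plates, treated with a Selleck kinase inhibitor library (L1200) at 2 uM for 5 days (120 hr); viability by CellTiter-Glo. A z-score was computed within each plate and averaged over three biological replicates.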
(In ATP-based viability assays light output follows the ATP content of the culture.)

The subject of assay [2] is FLX1 + dox-induced PRKAR1A G325D. Kind of assay: difference in log2 fold change of viability vs plate median (dox-induced PRKAR1A G325D minus uninduced); higher = compound less effective when PKA is inhibited. As to conditions: concentration: not stated (2 or 5 uM); 5 days. The procedure: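 For each plate a log2 fold change vs the plate median was derived, and the values without dox were subtracted from those with dox, averaged over three biological replicates.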

In the case of `CNC(=O)c1cccc(-c2ccc3c(N4CCOC[C@@H]4C)nc(N4CCOC[C@@H]4C)nc3n2)c1` [Vistusertib (AZD2014)], the “cell viability z-score within plate” value in assay [1] was -0.936 ± 1.4. For the same compound, in assay [2], the “difference in log2 fold change of viability” value (“difference in log2 fold change” for short) is 0.675.

Take `Cc1cnc(NC(=O)Nc2cc(Br)c(C)cc2OC[C@@H]2CNCCO2)cn1`: the “cell viability z-score within plate” value in assay [1] came out at 0.709 ± 0.31. Moreover, in assay [2], the “difference in log2 fold change” value was determined as 1.29.

As for `COc1cc2c(Nc3ccc(NC(=O)c4ccccc4)cc3)ncnc2cc1OCCCN1CCOCC1`, the “cell viability z-score within plate” value in assay [1] was 0.281 ± 0.48. Also, in assay [2], the “difference in log2 fold change” value worked out at 0.301.

Regarding `Cc1nc(Nc2cnn(C3CCNCC3)c2)nc2c1N(C)C(=O)c1cc3ccccc3cc1N2C`, the “cell viability z-score within plate” value in assay [1] is 1.62 ± 0.12. Moreover, in assay [2], the “difference in log2 fold change” value is -0.568.

Turning to `CCS(=O)(=O)Nc1ccc2c(c1)/C(=C(/Nc1ccc(CN3CCCCC3)cc1)c1ccccc1)C(=O)N2` [Hesperadin], the “cell viability z-score within plate” value in assay [1] was -2.01 ± 0.23. The “difference in log2 fold change” value in assay [2] was -0.105.

Regarding `C[C@@H]1COC(Nc2ccc3ncnc(Nc4ccc(OCc5nccs5)c(Cl)c4)c3c2)=N1` [Varlitinib], the “cell viability z-score within plate” value in assay [1] turned out to be 0.0259 ± 0.81. In assay [2], the “difference in log2 fold change” value is -0.557.

For `O=C(/C=C/c1ccc2ccccc2n1)c1ccncc1`, the “cell viability z-score within plate” value in assay [1] amounted to 0.276 ± 0.49. In addition, the “difference in log2 fold change” value in assay [2] is -0.467.

Consider `Nc1nc(N)c2nc(-c3cccc(O)c3)c(-c3cccc(O)c3)nc2n1`, for which, in assay [1], the “cell viability z-score within plate” value worked out at 0.649 ± 0.23. The “difference in log2 fold change” value in assay [2] is 0.117.

With `Cc1ncc(-c2ccnc(Nc3ccc(S(C)(=O)=O)cc3)n2)n1C(C)C`, the “cell viability z-score within plate” value in assay [1] stood at 0.322 ± 0.54. In addition, the “difference in log2 fold change” value in assay [2] is 0.632.

In the case of `Cc1nc(Nc2ncc(C(=O)Nc3c(C)cccc3Cl)s2)cc(N2CCN(CCO)CC2)n1` [Dasatinib], the “cell viability z-score within plate” value in assay [1] is -1.19 ± 0.2. In assay [2], the “difference in log2 fold change” value was 0.18.

With `CNC(=O)c1ccc(C)c(-n2c(C)cc(OCc3ccc(F)cc3F)c(Br)c2=O)c1`, the “cell viability z-score within plate” value in assay [1] was 0.325 ± 0.62. In assay [2], the “difference in log2 fold change” value amounted to 0.455.

`O=C1NC(=O)C(c2ccccc2[N+](=O)[O-])=C1Nc1ccc(O)c(Cl)c1`: the “cell viability z-score within plate” value in assay [1] stood at 0.229 ± 0.58. For the same compound, in assay [2], the “difference in log2 fold change” value is -0.00686.

Regarding `COc1cc(OC)c(/C=C/S(=O)(=O)Cc2ccc(OC)c(NCC(=O)O)c2)c(OC)c1`, the “cell viability z-score within plate” value in assay [1] is 0.00703 ± 0.25. For the same compound, the “difference in log2 fold change” value in assay [2] is 0.2.

Consider `CCCNC(=O)Nc1ccc(Oc2ncnc3cc(OC)c(OC)cc23)cc1Cl`, for which, in assay [1], the “cell viability z-score within plate” value came out at 0.704 ± 0.077. In assay [2], the “difference in log2 fold change” value is -0.22.

On to `NCC(=O)Nc1ccc(-n2nc(C(F)(F)F)cc2-c2ccc3c(ccc4ccccc43)c2)cc1`, for which the “cell viability z-score within plate” value in assay [1] is 0.225 ± 0.2. Further, the “difference in log2 fold change” value in assay [2] stood at 0.186.

As to `CCc1nc(-c2cccc(C)c2)c(-c2ccnc(NC(=O)c3ccccc3)c2)s1`, the “cell viability z-score within plate” value in assay [1] is 0.996 ± 0.36. The “difference in log2 fold change” value in assay [2] was 0.387.

Consider `Nc1cccc(-c2cc3c(Oc4cccc(O)c4)ncnc3[nH]2)c1`, for which, in assay [1], the “cell viability z-score within plate” value was -0.5 ± 0.21. Further, the “difference in log2 fold change” value in assay [2] is -0.478.

As for `CCN1CCN(Cc2ccc(C(=O)Nc3ccc(C)c(Oc4ccc5c(c4)CC(=O)N5)c3)cc2C(F)(F)F)CC1`, in assay [1], the “cell viability z-score within plate” value stood at 0.226 ± 0.35. The “difference in log2 fold change” value in assay [2] is -0.078.

Turning to `CCOC(=O)c1cnc2ccc(-c3cncc(NS(=O)(=O)c4ccccc4)c3)cn12`, the “cell viability z-score within plate” value in assay [1] was determined as 0.507 ± 0.62. Also, the “difference in log2 fold change” value in assay [2] turned out to be 0.663.

On to `COc1ccc2c(Oc3ccc(NC(=O)c4c(C)n(CC(C)(C)O)n(-c5ccccc5)c4=O)nc3)ccnc2c1`, for which, in assay [1], the “cell viability z-score within plate” value was 0.446 ± 0.46. For the same compound, the “difference in log2 fold change” value in assay [2] stood at 0.00712.

For the compound `CN(C[C@@H]1COCCO1)S(=O)(=O)Nc1ccc2ccc3ncc(-c4cnn(C)c4)cc3c(=O)c2c1`, the “cell viability z-score within plate” value in assay [1] was -0.122 ± 0.42. In addition, the “difference in log2 fold change” value in assay [2] is -0.247.

Regarding `Nc1nccc(Oc2ccc(NC(=O)c3c[nH]cc(-c4ccc(F)cc4)c3=O)cc2F)c1Cl`, the “cell viability z-score within plate” value in assay [1] was -0.37 ± 0.32. Besides, the “difference in log2 fold change” value in assay [2] is -0.00105.

With `CN1CCC(CNc2ccc3ncc(-c4cccc(OC(F)(F)F)c4)n3n2)CC1` [SGI-1776 free base], the “cell viability z-score within plate” value in assay [1] turned out to be 0.436 ± 0.2. Besides, in assay [2], the “difference in log2 fold change” value was -0.0813.

Regarding `FC(F)(F)c1ccc(/C=C/c2nc(COc3ccc(CCCCn4ccnn4)cc3)co2)cc1` [Mubritinib (TAK 165)], the “cell viability z-score within plate” value in assay [1] is -0.952 ± 0.95. For the same compound, in assay [2], the “difference in log2 fold change” value was found to be 0.102.

For the compound `Cc1cc2c(F)c(Oc3ncnn4cc(OC[C@@H](C)OC(=O)[C@H](C)N)c(C)c34)ccc2[nH]1`, in assay [1], the “cell viability z-score within plate” value came out at 0.531 ± 0.22. Besides, in assay [2], the “difference in log2 fold change” value stood at 0.461.

With `Cn1cnc2c(F)c(Nc3ccc(Br)cc3F)c(C(=O)NOCCO)cc21`, the “cell viability z-score within plate” value in assay [1] was -0.254 ± 0.15. In assay [2], the “difference in log2 fold change” value is -1.09.

Turning to `Cc1cnc(Nc2ccc(OCCN3CCCC3)cc2)nc1Nc1cccc(S(=O)(=O)NC(C)(C)C)c1`, in assay [1], the “cell viability z-score within plate” value is -0.235 ± 0.43. In addition, the “difference in log2 fold change” value in assay [2] was -0.00786.

In the case of `COc1cc2nccc(Oc3ccc(NC(=O)C4(C(=O)Nc5ccc(F)cc5)CC4)cc3)c2cc1OC` [Cabozantinib malate (XL184)], in assay [1], the “cell viability z-score within plate” value was found to be 0.553 ± 0.015. For the same compound, the “difference in log2 fold change” value in assay [2] is -0.77.

Take `Clc1ccc(C2(c3ccc(-c4cn[nH]c4)cc3)CCNCC2)cc1`: the “cell viability z-score within plate” value in assay [1] is 0.815 ± 0.24. In assay [2], the “difference in log2 fold change” value was found to be 0.734.

Turning to `CCN(CC)CCCCNc1ncc2cc(-c3cc(OC)cc(OC)c3)c(NC(=O)NC(C)(C)C)nc2n1`, the “cell viability z-score within plate” value in assay [1] is -0.321 ± 0.21. For the same compound, the “difference in log2 fold change” value in assay [2] was -0.527.

Regarding `CO[C@H]1C[C@@H]2CC[C@@H](C)[C@@](O)(O2)C(=O)C(=O)N2CCCC[C@H]2C(=O)O[C@H]([C@H](C)C[C@@H]2CC[C@H](n3cnnn3)[C@H](OC)C2)CC(=O)[C@H](C)/C=C(\C)[C@@H](O)[C@@H](OC)C(=O)[C@H](C)C[C@H](C)/C=C/C=C/C=C/1C` [Zotarolimus(ABT-578)], the “cell viability z-score within plate” value in assay [1] was 0.264 ± 0.45. The “difference in log2 fold change” value in assay [2] is 0.358.

As to `Cc1ccc(NC(=O)c2cccc(N(C)C)c2)cc1NC(=O)c1ccc(O)cc1`, the “cell viability z-score within plate” value in assay [1] is -0.188 ± 0.87. For the same compound, the “difference in log2 fold change” value in assay [2] is 0.402.

For the compound `CS(=O)(=O)N1CCc2c(-c3cnc(N)nc3)nc(N3CCOCC3)nc21`, the “cell viability z-score within plate” value in assay [1] was determined as 0.617 ± 0.29. The “difference in log2 fold change” value in assay [2] is 0.207.

For the compound `Cc1cc(C(C)Nc2ccccc2)c2nc(N3CCOCC3)cc(=O)n2c1` (configuration not stated), the “cell viability z-score within plate” value in assay [1] was -0.144 ± 0.28. The “difference in log2 fold change” value in assay [2] was 0.222.

For the compound `Cn1cnc2c(F)c(Nc3ccc(Br)cc3Cl)c(C(=O)NOCCO)cc21` [Selumetinib (AZD6244)], the “cell viability z-score within plate” value in assay [1] is -0.403 ± 0.49. In addition, the “difference in log2 fold change” value in assay [2] is -1.05.

Consider `Nc1nc(Nc2ccc(S(N)(=O)=O)cc2)nn1C(=O)c1c(F)cccc1F`, for which the “cell viability z-score within plate” value in assay [1] was -2.24 ± 0.22. Besides, the “difference in log2 fold change” value in assay [2] was determined as 0.0351.

The values above are taken from the supplement of paper PMC9925115.
